Results on 66 compounds are retold here after PubChem BioAssay AID2551 (National Center for Advancing Translational Sciences (NCATS), 2010).

Screen size: about 310,000 compounds; about 17,000 (5.5%) were called active. Inconclusive results (about 11%) are left out. This is one part of a sample in which actives are shown more often than they occur. Values without a mark were called inactive. The call rests on the fitted dose curve; in most records, active means well fitted inhibition curve with a large enough effect; inconclusive means small, poorly fitted or top-dose-only effect, or effect the other way; inactive means no such curve, though single readings can be large or run the other way.
On the % scale 0 is the no-effect control and ±100 the full control effect; potency means the concentration at half of the fitted maximal effect.

For this assay, the target named is Nuclear receptor ROR-gamma (Mus musculus) (UniProt P51450). Briefly: qHTS for inhibitors of ROR gamma transcriptional activity. Further: nearly all actives have a fitted effect of over 60% in size. The conditions noted are these: Drosophila S2 Gal4-RORgamma UAS-luciferase reporter, 20 h; series mostly up to 53.6 µM; activity change, negative = inhibition: at the top concentration. The text has this: NIH Molecular Libraries Probe Production Network [MLPCN] NIH Chemical Genomics Center [NCGC] MLPCN Grant: R03 DA026211-01 Assay Provider: Dan Littman, New York University Assay Overview: The retinoic acid-related orphan receptor (ROR) gamma is a transcription factor that has a central role in the differentiation of Th17 cells, a subset of T helper cells that secrete the inflammatory cytokines IL-17, IL-17F, and IL-22. Th17 cells have been implicated in graft versus host disease, autoimmune disease and asthma. ROR gamma is induced in naive T helper cells in the presence of TGF-beta combined with IL-6, IL-21, or IL-23, and thereafter directs the expression of the Th17 lineage cytokines. To study the mechanism of action of ROR gamma, an insect cell-based assay was screened. This Drosophila Schneider cell line was stably transfected with two vectors: a gene expressing a fusion of the Gal4 DNA binding domain and ROR gamma transactivation domain under the control of the metallothionine promoter and a Photinus luciferase reporter regulated by the Gal4 binding site enhancer, UAS. […] Small molecule inhibitors of ROR gamma activity are detected by a decrease in luciferase reporter activity.
Nuclear receptor ROR-gamma (Mus musculus), sequence (P51450 whole entry, looked up, the tested form may be a part): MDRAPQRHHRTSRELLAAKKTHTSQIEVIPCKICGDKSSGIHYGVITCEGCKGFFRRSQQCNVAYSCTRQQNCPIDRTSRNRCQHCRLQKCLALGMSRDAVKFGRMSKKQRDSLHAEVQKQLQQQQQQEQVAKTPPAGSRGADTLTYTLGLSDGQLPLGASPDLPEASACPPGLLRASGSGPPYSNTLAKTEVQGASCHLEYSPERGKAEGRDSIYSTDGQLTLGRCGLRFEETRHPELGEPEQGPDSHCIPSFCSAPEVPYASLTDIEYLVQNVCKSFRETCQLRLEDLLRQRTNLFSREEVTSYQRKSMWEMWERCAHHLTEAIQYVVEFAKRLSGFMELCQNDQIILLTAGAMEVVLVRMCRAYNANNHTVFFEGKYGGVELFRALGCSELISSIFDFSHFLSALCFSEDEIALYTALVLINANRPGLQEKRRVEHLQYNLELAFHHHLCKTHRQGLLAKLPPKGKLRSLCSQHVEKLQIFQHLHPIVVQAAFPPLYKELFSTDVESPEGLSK
Assay Protocol Summary: For screening, 600 cells in 4 uL/well were dispensed into white solid 1536-well plates (Grenier) using a solenoid-based dispenser. Following transfer of 23 nL compound or DMSO vehicle by a pin tool, the plates were incubated 1 hr at ambient temperature, and 1 uL/well copper sulfate (700 uM final concentration) was added. The plates were centrifuged 15 s at 1000 RPM and incubated 20 hr at ambient temperature. After addition of 1.5 uL Photinus luciferase detection reagent, the plates were incubated 10 min at ambient temperature and then read by an ViewLux (Perkin Elmer) to detect luminescence. Keywords: NIH Roadmap, MLPCN, MLI, MLSMR, qHTS, NCGC, qHTS, nuclear hormone receptor, retinoic acid-related orphan receptor, ROR gamma
`CC(NC(=O)CNC(=O)Cc1cccc2ccccc12)c1ccc(S(N)(=O)=O)cc1` (stereo unspecified): the “activity change, negative = inhibition” value was 31%.

`CNC(=O)C(NC(=O)c1ccccc1)=C(C)C`: the “activity change, negative = inhibition” value is 4.05%. On to `CCOC(=O)N1CCN(S(=O)(=O)N2CCCC(C(=O)NCCCN3CCC(C)CC3)C2)CC1` (stereo unspecified), for which the “activity change, negative = inhibition” value is -6.51%. For the compound `O=C(/C=C/c1ccco1)NC(=S)Nc1ccccc1Br`, the Potency was 11.2 µM (active). In the case of `CC(C)Oc1ccc(CCc2nnc(SCC(=O)O)n2-c2ccccc2)cc1`, the “activity change, negative = inhibition” value was 1.09%.

On to `CCC(=O)Nc1ccc(C(=O)NNC(=O)c2ccc(Cl)cc2)cc1`, for which the “activity change, negative = inhibition” value was 10%.

In the case of `Cc1cc(C(=O)NCCc2ccc(Cl)cc2)c(C)o1`, the “activity change, negative = inhibition” value is 13.5%. The same measure, in the same setting: with `COc1ccc(-c2nonc2NC(=O)c2oc3ccc(F)cc3c2C)cc1OC` the figure was 0%. For the compound `CC(C)CN(CC(C)C)C(=O)CN1c2cccc3cccc(c23)S1(=O)=O`, the “activity change, negative = inhibition” value is 27%.

For the compound `CCc1ccc(CN(C)Cc2nc(Cc3ccccc3)no2)nc1`, the Potency is 11.2 µM (active). As for `O=C(Cn1nc(C(=O)O)c2ccccc2c1=O)Nc1ccc(F)cc1`, the “activity change, negative = inhibition” value was 18.6%. With `COC(=O)[C@@H](Cc1ccccc1)NC(=O)NCCc1ccccc1`, the “activity change, negative = inhibition” value is 12.9%. Still for that read-out and setting: then `CCOC(=O)C1(Cc2ccccc2C)CCCN(C(=O)CCc2c(C)noc2C)C1` (stereo unspecified), with -5.53%. Turning to `CCOC(=O)N1CCN(C(=O)COc2ccc(Cl)cc2C)CC1`, the “activity change, negative = inhibition” value is -1.24%.

With `O=C(NC(Cc1ccc(O)cc1)C(=O)O)/C(=C/c1ccccc1)NC(=O)c1ccccc1` (stereo unspecified), the “activity change, negative = inhibition” value is -2.76%. As for `O=C(CN1CCCC1)Nc1sc2c(c1C(=O)Nc1ccccc1)CCCC2`, the Potency was 5.01 µM (active).

For `Cc1cccc(NC(=O)CCN2CC(C)CC(C)C2)c1` (stereo unspecified), the “activity change, negative = inhibition” value was -3.81%. Turning to `Cc1cc(=O)oc2cc(OCC(=O)Nc3nnc(C4CC4)s3)ccc12`, the “activity change, negative = inhibition” value was -12.9%. Still for that read-out and setting: with `CCOC(=O)N1CCN(C(=O)COCc2cc(-c3ccc4c(c3)OCO4)on2)CC1` the figure was -3.42%; with `Cc1c(C(=O)NCC(c2ccco2)N2CCCC2)oc2ccc(Cl)cc12` (stereo unspecified), 8.17%. Still for that read-out and setting: then `COc1c(Cl)cc(C(=O)Nc2ccc(Cl)cn2)cc1Cl`, with -2.59%. For the compound `O=C(O)c1ccccc1-c1ccccc1C(=O)NCCc1ccccc1`, the “activity change, negative = inhibition” value was 31.7%. Take `COc1ccc(N=Nc2ccc(O)c(P(=O)(c3ccccc3)c3ccccc3)c2)cc1`: the “activity change, negative = inhibition” value is 16%.

Consider `CCOc1ccccc1Oc1cn[nH]c1-c1ccc(OC)cc1O`, for which the Potency is 8.91 µM (active). The same measure, in the same setting: with `COC(=O)c1sc(NC(=O)c2csc3c2CCCC3)nc1C` the figure was 35.5 µM (active).

Take `CC(C)CNC(=O)C(=O)NCc1ccccc1`: the “activity change, negative = inhibition” value was -0.503%.

With `O=C(Nc1ccccc1N1CCN(C(=O)c2ccccc2)CC1)c1ccco1`, the “activity change, negative = inhibition” value was 18%. As to `Oc1c(CN2CCN(c3ccc(F)cc3)CC2)cc(Cl)c2cccnc12`, the Potency is 0.562 µM (active). Regarding `Cc1cccc(N(CC(=O)Nc2ccc(-c3nc4ccc(C)cc4s3)cc2)S(C)(=O)=O)c1`, the “activity change, negative = inhibition” value was 12.6%. As for `COc1ccc(Cn2c(=S)[nH]c3cc(C(=O)N4CCCCC4)ccc3c2=O)cc1`, the Potency was 8.91 µM (active). As to `O=C1N=C(N2CCCC2)S/C1=C\c1cccc(Br)c1`, the “activity change, negative = inhibition” value is 26.8%.

As for `O=c1[nH][nH]c(=O)c2cc(N3CCCC3)ccc12`, the “activity change, negative = inhibition” value is 0.847%. Take `CN(C)/N=C/c1cn(-c2ccccc2)nc1-c1cccnc1`: the “activity change, negative = inhibition” value was 10.6%. On the same count and under the same terms, then `O=C(CNC(=O)Cc1ccccc1)N=Nc1c(O)[nH]c2ccc(Br)cc12`, with -24.9%; and `CC1CCCN(CCCNC(=O)CN2C(=O)COc3ccc(S(=O)(=O)N4CCOCC4)cc32)C1` (stereo unspecified), with -12.2%. Same read-out and setting: then `O=C(COc1ccc([N+](=O)[O-])cc1)Nc1ccc(N2CCCC2)cc1`, with -9.99%. Same read-out and setting: with `O=C(NCCOCc1ccc(Cl)cc1)c1ncn[nH]1` the figure was -4.46%.

With `Cc1ccc(NC(=O)C(=O)NCc2ccco2)c(C)c1`, the “activity change, negative = inhibition” value is 18.4%. The same measure, in the same setting: with `CCOC(=O)C1=C(c2ccccc2)NC(=O)NC1c1cc(OCC)c(O)c([N+](=O)[O-])c1` (stereo unspecified) the figure was 35%; with `CCOC(=O)N1CCN(CCC(=O)Nc2ccccc2)CC1`, 4.5%. In the case of `CC(Oc1cc2oc(=O)c3c(c2cc1Cl)CCCC3)C(=O)NCc1ccncc1` (stereo unspecified), the “activity change, negative = inhibition” value was -13%. Same read-out and setting: then `CC(CN1CCC(n2nccc2NC(=O)C2CCCC2)CC1)c1ccccc1` (stereo unspecified), with -26.1%; and `Cc1ccccc1NC(=O)c1ccccc1NS(=O)(=O)c1cccc2cccnc12`, with -10.1%; and `CCN(CC)CCCNC(=O)c1c(O)c2cc(F)cc3c2n(c1=O)C(C)CC3` (stereo unspecified), with -23%. With `COc1ccc(N(CC(=O)NCC2CCCO2)C(=O)CCC(=O)Nc2nccs2)c(OC)c1` (stereo unspecified), the “activity change, negative = inhibition” value is 6.64%. Turning to `CSc1nc2ccccc2c(=O)n1Cc1ccc(F)cc1`, the “activity change, negative = inhibition” value is 37.8%.

For `S=c1nc(C23CC4CC(CC(C4)C2)C3)nc2sccn12`, the Potency is 7.94 µM (active). Consider `CCCCN1CCNC1=S`, for which the Potency was 12.6 µM (active).

Turning to `O=C(Nc1ccc(Cl)cn1)c1cnn2cccnc12`, the “activity change, negative = inhibition” value is 11.5%. For the compound `CCCc1nnc(SCC(=O)Nc2ccc(C(=O)OCC)cc2)o1`, the “activity change, negative = inhibition” value is -35.3%. On the same count and under the same terms, then `CCCCc1cc(=O)oc2c(C)c(OCC(=O)N3CCC(C(N)=O)CC3)ccc12`, with -8.21%; and `CC1CCN(C(=O)c2ccc3c(=O)n4c(nc3c2)CCCCC4)CC1`, with -0.982%.

For `Cc1ccc(NC(=O)COc2ccc(/C=N\NC(=O)c3cccnc3)cc2)cc1C`, the “activity change, negative = inhibition” value is 8.19%. As to `COc1ccc(-n2cc(-c3ccccc3)c3c(=S)nc[nH]c32)cc1`, the Potency is 0.501 µM (active). Regarding `S=C(NCCc1ccccc1)NCC1CCCO1` (stereo unspecified), the Potency was 12.6 µM (active). Take `Cc1c(Cl)c([N+](=O)[O-])nn1CC(=O)NCCCN1CCOCC1`: the “activity change, negative = inhibition” value is 4.93%.

Regarding `COc1ccc(/C=C2\NC(=O)[C@@H]3Cc4ccccc4CN3C2=O)cc1`, the “activity change, negative = inhibition” value was 17.6%. Turning to `COCC(C)n1c(C)cc(C(=O)CSc2cc(C)c3ccccc3n2)c1C` (stereo unspecified), the “activity change, negative = inhibition” value is -19.8%.

With `Cc1cc(C)nc(SC(C)C(=O)N/N=C/c2cccs2)n1` (stereo unspecified), the “activity change, negative = inhibition” value is 14.8%. On the same count and under the same terms, then `CCc1ccc(NC(=O)CSc2nc3ccccc3c(=O)n2CCN2CCOCC2)cc1`, with 42.2%. As to `Cc1nn(-c2ccccc2)c(Cl)c1/C=C/C(=O)c1ccc(O)cc1`, the “activity change, negative = inhibition” value is 33.8%. Still for that read-out and setting: then `CN(C(=O)COC(=O)CNC(=O)C12CC3CC(CC(C3)C1)C2)c1ccccc1`, with -18.9%; and `Cc1ccc2c(c1)N(C(=O)CCC(=O)NCc1cccnc1)CCO2`, with 2.85%; and `CC1(C)Cc2cccc(OCC(=O)NCc3ccccc3)c2O1`, with 29.7%. Take `COC(=O)c1cn(C(=O)c2ccc(Cl)cc2)c2ccccc12`: the “activity change, negative = inhibition” value is 13.7%. In the case of `O=C(CSCc1c(Cl)cccc1Cl)NN1C(=O)c2ccccc2C1=O`, the “activity change, negative = inhibition” value is -1.68%.
